In the library only some 9.3% were active in any assay of this set; here they are far more common.
SMN2 splice enh: enhancers of SMN2 splice variant expression | HEK293 SMN2-luciferase splicing reporter, luminescence, 30-36 h | Potency, µM (doses to about 46.1 µM), for the others: at the highest dose activity change, positive = activation, actives largely listed as activators | 210,000 compounds, 2.8% hits | AID 1458; also: % of control where 0% means no effect; nearly all actives have a fitted effect of over 55% in size
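HEK293 cells carry an SMN2 minigene-luciferase reporter in which exon 7 inclusion puts luciferase in frame. Cells were seeded at 2000 cells/well, attached for 10-12 hours, then exposed to compounds for 30-36 hours at 37C before ONE-Glo luminescence.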
FLuc modulator: firefly luciferase modulation, counter-screen for miR-21 project. Potency, µM (highest dose often 57.5 µM), for the others: at the top dose activity change, negative = inhibition, actives largely listed as inhibitors. P08659. 360,000 compounds, 6.9% hits. purified FLuc, Km substrates, luminescence inhibition;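 also: plate controls were vehicle for no effect and reference inhibitor for full effect; nearly all actives have a fitted effect of over 55% in size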
Target sequence (P08659 whole entry, looked up): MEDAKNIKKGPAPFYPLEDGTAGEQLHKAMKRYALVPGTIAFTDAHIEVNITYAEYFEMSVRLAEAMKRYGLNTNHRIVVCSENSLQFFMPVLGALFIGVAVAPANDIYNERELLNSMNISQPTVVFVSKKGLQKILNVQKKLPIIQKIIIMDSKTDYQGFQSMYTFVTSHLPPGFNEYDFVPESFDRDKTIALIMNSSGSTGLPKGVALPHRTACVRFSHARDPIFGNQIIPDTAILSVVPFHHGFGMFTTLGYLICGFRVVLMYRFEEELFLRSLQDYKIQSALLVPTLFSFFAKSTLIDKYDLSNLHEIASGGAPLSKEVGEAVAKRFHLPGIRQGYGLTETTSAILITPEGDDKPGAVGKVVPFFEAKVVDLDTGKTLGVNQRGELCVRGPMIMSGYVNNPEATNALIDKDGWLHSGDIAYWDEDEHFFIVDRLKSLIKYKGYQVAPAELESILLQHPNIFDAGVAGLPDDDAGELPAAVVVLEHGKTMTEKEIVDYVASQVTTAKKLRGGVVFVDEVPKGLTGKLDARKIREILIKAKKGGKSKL
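Purified P. pyralis luciferase, 10 nM final, with Km-level 10 uM D-luciferin and 10 uM ATP in 50 mM Tris acetate pH 7.5, 10 mM Mg acetate, 0.01% Tween-20, 0.05% BSA; 6-point qHTS titration about 60 µM downward; luminescence read.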
NPC1 promoter act: activates the NPC1 promoter. Huh7 NPC1 promoter luciferase reporter, 24 h. Potency, µM (titrated, usually from 9.22 µM), without a hit: top-dose activation, most hits filed as activators. 320,000 compounds, 2.4% hits; also: % of control where 0% means no effect; nearly all actives have a fitted effect of over 60% in size
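Compounds in DMSO were transferred onto Huh7 NPC1-luciferase reporter cells pre-incubated 2 h; after 24 h at 37 °C, Amplite reagent was dispensed and luminescence recorded 10 min later.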
ELG1 genotoxic: genotoxicity induction in ELG1-luciferase HEK293T cells. HEK293T ELG1-luciferase reporter, luminescence, 16 h. Potency, µM (doses to about 46 µM), without a hit: top-dose activity change, positive = activation, usual class: activators. 330,000 compounds, 1.3% hits; also: % of control where 0% means no effect; nearly all actives have a fitted effect of over 60% in size
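After overnight (16 hr) compound treatment at 37 °C, ELG1-luciferase HEK293T cells were lysed with ONE-Glo; luminescence quantified 30 min later at room temperature.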
Rab9 prom act: activators of Rab9 promoter. Huh7 Rab9 promoter-luciferase reporter, luminescence, 24 h. Potency, µM (highest dose often 9.22 µM), for inactives: at the top dose activation, negative = inhibition, actives largely listed as activators. 320,000 compounds, 2.8% hits; also: % of control where 0% means no effect; nearly all actives have a fitted effect of over 60% in size
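Huh7 cells stably carrying a Rab9 promoter-luciferase reporter, 1500 cells per well in OP-MEM I with 10% FBS, treated with compound 24 hours at 37C. Luciferase activity read by luminescence after 10 minutes with Amplite reagent.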
ELG1 DNA repair: ELG1-dependent DNA repair inhibition; HEK293T ELG1-luciferase reporter, luminescence, 16 h; DNA damage induced by 5-fluorouridine; Potency, µM (titrated, usually from 46.1 µM), inactives show at the highest dose activity change, negative = inhibition, usual class: inhibitors; 330,000 compounds, 2.3% hits; AID 504467; also: % is scaled to controls: 0 for no effect and ±100 for the full control effect; nearly all actives have a fitted effect of over 55% in size
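Reporter activity after DNA damage by 5-fluorouridine is monitored. Compound-treated cells incubate 16 hr at 37 °C, then ONE-Glo is added for 30 min before luminescence reading.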
* marks the source's active call; other numbers are inactive results; ? = inconclusive; · = not tested or not shown; [ ] = remark or other dose. Calls follow the shape of the dose curve; as a rule, active = well fitted curve in the direction sought with a large enough effect; inconclusive = small, poorly fitted or top-dose-only effect, or another doubt; inactive = no such curve, though single readings can be large; an effect the other way counts as inactive or inconclusive. Potency is read from the fitted curve at half-maximal effect.

SMILES | SMN2 splice enh | FLuc modulator | NPC1 promoter act | ELG1 genotoxic | Rab9 prom act | ELG1 DNA repair
Cc1nn(-c2ccc(C(=O)O)cc2)c(N)c1-c1ccccc1 | 11µM* | 3µM* | ? | ? | ? | ?
Cc1cc(NC(=O)CSc2nnc(-c3cccc(Cl)c3)o2)no1 | · | 1% | 4% | 5% | 23% | 0%
Cc1c(N=Cc2c(O)n(C)c(=O)c3ccccc23)c(=O)n(-c2ccccc2)n1C | -7% | 0% | -4% | -3% | -2% | -12%
COc1ccc(/C=N/NC(=S)Nc2cccc(C(=O)O)c2)cc1OC | 2% | 5.4µM* | 1% | 3% | -1% | 12%
CCn1nnc(NC(=O)c2cccnc2)n1 | 14% | 5% | 1% | 1% | 0% | 22%
O=C(C1=C[C@@H](c2ccccc2)C[C@@H](OCc2ccc(CO)cc2)O1)N1CCN(Cc2ccc3c(c2)OCO3)CC1 | · | 0% | 2% | -12% | 0% | 15µM*
Cc1ccc(C(=O)c2oc3ccccc3c2NC(=O)COc2ccc(C(C)(C)C)cc2)cc1 | -4% | -1% | · | · | · | ·
Cc1ccccc1OCC(=O)N/N=C/c1ccc2c(c1)OCCO2 | 12% | 27µM* | 1% | 4% | -1% | 6%
Cc1ccc2oc(C(=O)N3CCC(O)(c4cccc(C(F)(F)F)c4)CC3)c(C)c2c1 | · | ? | 15% | 8% | 19% | 8%
COC(=O)c1c(NC(=O)c2ccc(OC)cc2OC)sc2c1CCCCC2 | 9% | 6µM* | · | · | · | ·
CCN(CC)C(=O)CSc1nc2ccc(NC(=O)CSc3nccn3C)cc2s1 | -41% | 19µM* | 9% | -5% | 1% | 21µM*
Oc1ccc(Nc2nc(-c3ccc(O)cc3)cs2)cc1 | 22µM* | 7.6µM* | 1% | 8.2µM* | -1% | ?
O=C(NCc1ccc(-c2nc3ccccc3s2)cc1)c1ccco1 | 14% | 6µM* | ? | 14% | ? | ?
O=C(/C=C/c1ccc(Br)cc1)c1ccco1 | -3%[1.84 µM] | 3.4µM* | 1% | ? | 4% | ?
COc1ccc(CC2S/C(=N/N=C/c3ccccc3O)NC2=O)cc1 (stereo unspecified) | · | ? | -2% | -8% | -2% | ?
COc1ccc(Cl)cc1NC(=O)C1CCN(S(=O)(=O)c2ccc3c(c2)CC(C)N3C(C)=O)CC1 (stereo unspecified) | · | -1% | · | · | · | ·
C/C(=N/NC(=O)c1cc2ccccc2cc1O)c1ccco1 | · | 5.4µM* | 2.8µM* | ? | 1.6µM* | ?
Cn1cnnc1SCC(=O)NC1CCCCCC1 | · | 0% | -3% | 7% | 11% | 13%
O=C(COc1ccc2oc(-c3ccccc3)cc(=O)c2c1)NCc1ccco1 | -27% | 2.4µM* | 6% | 16% | ? | ?
COc1cccc(/C=N/NC(=S)Nc2cccc(C(=O)O)c2)c1 | 14µM* | 1.7µM* | 2µM* | 1% | 3.2µM* | ?
O=C(N/N=C/c1cn(-c2ccccc2)nc1-c1ccc(F)cc1)c1ccc2c(c1)OCO2 | 8% | 4.3µM* | 4% | -3% | 0% | ?
Cc1ccc(-c2nn(-c3ccc(F)cc3)cc2C(=O)NCC2CCCO2)cc1 (stereo unspecified) | · | 11µM* | -8% | -9% | 10% | -9%
c1ccc(COc2ccc(-c3csnn3)cc2)cc1 | ? | 2.4µM* | 1.8µM* | 26% | 2.8µM* | ?
O=C(Nc1ccccc1)Nc1ccc2ccccc2c1 | · | ? | 2.5µM* | 14% | 3.5µM* | ?
CC(C(=O)Nc1ccc(S(=O)(=O)N2CCCC2)cc1)N1CCCC(C(N)=O)C1 (stereo unspecified) | · | 5% | 0% | -2% | -7% | 1%
SMILES | SMN2 splice enh | FLuc modulator | NPC1 promoter act | ELG1 genotoxic | Rab9 prom act | ELG1 DNA repair
Cc1ccccc1C[C@H](C(=O)O)N1C(=O)c2ccc(C(=O)O)cc2C1=O | · | -1% | -1% | · | -1% | ·
CC(=O)Nc1cccc(/C(C)=N/NC(=O)c2ccc(NS(=O)(=O)c3cccs3)cc2)c1 | · | ? | -2% | -4% | 2% | 1%
COc1ccc(-c2nc3ccc([N+](=O)[O-])cc3[nH]2)cc1 | 1µM* | 1.5µM* | 1.6µM* | ? | 1.1µM* | ?
COc1cccc(N2CCN(C(=O)c3cnc4c(C)cccn4c3=O)CC2)c1 | · | 0% | · | · | · | ·
CCN(C[C@H]1N[C@@](C)(C(=O)OC)[C@H]2C(=O)N(C)C(=O)[C@@H]12)C(=O)Nc1ccc(C(F)(F)F)cc1 | · | · | · | 2% | · | 18%
CCOC(=O)C1=NNC(C(=O)c2ccccc2)C1c1ccc(C)cc1 (stereo unspecified) | · | ? | 1% | -1% | -1% | -8%
O=C(c1cc(-c2ccncc2)nc2ccccc12)N1CCN(Cc2ccccc2)CC1 | · | · | · | -7% | · | 21µM*
Cc1cc(=O)n2[nH]c(-c3ccc(Cl)cc3)cc2n1 | 14µM* | 12µM* | ? | 13% | 3.5µM* | ?
C(=N\Nc1ccc(-n2ccnc2)nn1)/c1ccccc1 | 23% | -7% | 10% | 17% | -5% | 0%
COc1cc(OC)cc(C(=O)Nc2ccc(-c3nc4ccccc4s3)cc2C)c1 | 10% | -6% | · | · | · | ·
COc1ccccc1C(=O)NCC(c1cccnc1)N1CCc2ccccc2C1 (stereo unspecified) | · | 2.7µM* | · | · | · | ·
Cc1c(Cl)cccc1NC(=O)c1cccc(OC(F)F)c1 | -8% | ? | 18% | 5% | 19% | ?
CC1(C)CC(=O)C2=C(C1)N=C1c3ccccc3C(=O)C1C2c1ccc(Cl)cc1 (stereo unspecified) | -9% | -17% | -3% | -41% | -8% | ?
Cc1ccc(-c2nnc(SCC(=O)N3CCCC3)o2)cc1C | 11µM* | 15µM* | ? | ? | 3.5µM* | ?
Cc1nccn1CCCN1C(=O)CNC1=S | -3% | -2% | -2% | 2% | 0% | 6%
Cc1cccc2nc(CSc3ccccc3C(=O)O)cn12 | · | 15µM* | 28% | 8% | ? | ?
O=C(NCc1ccco1)c1cc2c(s1)CCCCC2 | 14µM* | 13µM* | 4µM* | 12µM* | 1.6µM* | ?
Cc1ccc(-n2nnc3c(SCC(=O)NCC4CCCO4)ncnc32)cc1 (stereo unspecified) | -5% | 5.4µM* | 8% | 13% | -1% | ?
Cc1[nH]n(C(N)=S)c(=O)c1N=Nc1cccc(Cl)c1 | · | 5.4µM* | ? | ? | ? | ?
O=C(Cc1ccc(Cl)cc1)Nc1ccccc1C(=O)Nc1ccc(C(=O)O)cc1 | -6% | -20% | -6% | 11% | 0% | ?

Bioassay records deposited in PubChem BioAssay by National Center for Advancing Translational Sciences (NCATS).
